MARV entry inh – Marburg virus entry inhibition; Marburg virus pseudotyped entry inhibition, cell reporter; Potency, µM (series often up to 37.8 µM), inactives show at the highest dose activity change, negative = inhibition, actives largely listed as inhibitors; actives 1.8% (n = 300,000); calls by dose curve; tested in HEK293 cells; further: potency means the concentration at half of the fitted maximal effect
Pf growth 48h – inhibits P. falciparum growth in the first generation, 48 h; AID 504832; Potency, µM (titrated, usually from 28.7 µM), without a hit: at the top dose activity change, negative = inhibition, most hits filed as inhibitors; actives 5.9% (n = 310,000); P. falciparum luciferase growth in erythrocytes, 48 h; further: potency means the concentration at half of the fitted maximal effect
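In quantitative HTS format, infected erythrocytes bearing luciferase-reporter parasites were treated for a single generation at 37 C. Luminescence after adding detection reagent served as the growth measure.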
Pf growth 96h – P. falciparum growth inhibition at 96 hours; P. falciparum luciferase reporter growth, 96 h; Potency, µM (top dose mostly 28.7 µM), for inactives: at the highest dose activity change, negative = inhibition, actives largely listed as inhibitors; actives 6.9% (n = 320,000); further: potency means the concentration at half of the fitted maximal effect
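Two-generation exposure (96 h) targets delayed-death phenotype. Reporter parasites carrying integrated firefly luciferase, in red cells at 2% hematocrit and 0.05% parasitemia final, kept at 37 C, 5% CO2; luminescence loss indicates inhibition.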
HCV inh – blocks hepatitis C virus. Huh7.5.1 HCVcc-Cre infection, luciferase reporter, 44 h. Potency, µM (doses to about 41.8 µM), inactives show top-dose activity change, negative = inhibition, actives largely listed as inhibitors. actives 3.4% (n = 340,000). AID 651820; further: potency means the concentration at half of the fitted maximal effect
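Compounds are dispensed onto cells plated 4 h earlier at 1,000 per well, with HCVcc-Cre virus (about 0.5 moi) added next. Following 44 h of culture, luminescent signal is measured for 15 sec after 15 min with substrate at room temperature.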
HCMV antiviral – inhibitors of human cytomegalovirus. HFF cells, HCMV-luciferase reporter, 72 h; active compounds read low. activity change, negative = inhibition, % at 57.5 µM. actives 4.5% (n = 410,000); in the data active means activity change below about -60%; inconclusive means no clear call, values can overlap the other calls; inactive means above about -39%
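Two compound doses tested in HFFs infected with HCMV-luciferase, MOI 1 PFU/cell, 72 h at 37C. Lysate luminescence read with OneGlo; data normalized against buffer-only and 10uM Salinomycin inhibitor controls.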
LASV entry inh – Lassa virus entry inhibition; Lassa virus pseudotype entry inhibition, cell reporter; Potency, µM (doses to about 37.9 µM), for the others: at the top dose activity change, negative = inhibition, hits mostly inhibitors; actives 1.2% (n = 300,000); AID 540256; calls by dose curve; tested in HEK293 cells; further: potency means the concentration at half of the fitted maximal effect; nearly all actives have a fitted effect of over 50% in size
An asterisk follows results filed as active; [ ] = another dose, or the depositor's remark. Only some compounds are listed: those with a hit (about 14% of all), similar ones and a draw of the others. Unless noted, the call rests on the fitted dose curve; in most records, active means well fitted inhibition curve with a large enough effect; inconclusive means small, poorly fitted or top-dose-only effect, or another doubt; inactive means no such curve, though single readings can be large or run the other way. On the % scale 0 is the no-effect control and ±100 the full control effect.

For Cc1cc(C)cc(NC(=O)C(Cc2ccccc2)N2Cc3ccccc3C2=O)c1 (stereo not given) the results were HCMV antiviral -9 and LASV entry inh 4%[46.1 µM].
`Cc1ccccc1CNS(=O)(=O)c1csc(C(N)=O)c1` gave Pf growth 48h -27%, Pf growth 96h 6.6µM*, HCV inh 9%, HCMV antiviral 0 and LASV entry inh 13%[46.1 µM].
For CC(CCCN1CCCC1)Nc1ccnc2cc(Cl)ccc12 (stereo not given) the results were MARV entry inh 3.5µM*, HCV inh inconclusive, HCMV antiviral inconclusive and LASV entry inh 5%[46.1 µM].
COc1ccc(-c2[nH]c3c(c2-c2c(-n4cccc4)n(C)c(=O)[nH]c2=O)c(=O)[nH]c(=O)n3C)cc1F was read as MARV entry inh -14%[46.1 µM], HCMV antiviral 51 and LASV entry inh 2%[46.1 µM].
`CN1C(=O)CON=C1c1cccc2ccccc12` gave HCMV antiviral 28.
Cc1ccc(N(C)S(=O)(=O)c2cccc(C(=O)Nc3ccc(N4CCOCC4)cc3)c2)cc1 was read as Pf growth 48h inconclusive, Pf growth 96h 10µM*, HCV inh 6.3µM* and HCMV antiviral inconclusive.
CCCCn1c(N)c(N(CCOC)C(=O)CN(C)S(=O)(=O)c2ccc(C)cc2)c(=O)[nH]c1=O was read as MARV entry inh inconclusive, Pf growth 48h -1%, Pf growth 96h 8%, HCV inh -1%[8.37 µM], HCMV antiviral -12 and LASV entry inh -7%.
`CCOC(=O)[C@]12Cc3cc(OC)ccc3[C@H]1N(C(C)C)C(=O)c1cc(OC)ccc12` gave HCMV antiviral -100*.
COc1ccc(-c2nn(C)c3sc(C(=O)N4CCN(c5cccc(C)c5C)CC4)cc23)cc1OC was read as MARV entry inh 10%[46.1 µM], HCMV antiviral 9 and LASV entry inh 10%[46.1 µM].
`O=C1CCC[C@H]2[C@@H](Cc3ccccc3)[C@@H](NCc3ccccc3)CC[C@]23CCCN13` gave HCMV antiviral -21.
Screening COc1cc(NC(=O)C(NC(=O)C2CCC(C)CC2)C(C)C)cc(OC)c1OC (stereo not given) returned MARV entry inh inconclusive, HCMV antiviral 14 and LASV entry inh 0%[46.1 µM].
COc1ccc(CC2(CO)CCN(S(=O)(=O)c3c(C)nn(C)c3Cl)CC2)cc1 was read as MARV entry inh 0%[46.1 µM], Pf growth 48h -8%, Pf growth 96h -1%, HCV inh 8%, HCMV antiviral 107 and LASV entry inh 13%[46.1 µM].
`COc1ccc(CCN(C)Cc2ccncc2)cc1OC` gave MARV entry inh 6%, Pf growth 48h 4%, Pf growth 96h 10%, HCV inh 5%, HCMV antiviral 0 and LASV entry inh -4%.
For O=C(Nc1ccccc1N1CCOCC1)c1ccc(F)c(S(=O)(=O)N2CCOCC2)c1 the results were Pf growth 48h inconclusive, Pf growth 96h 2.1µM*, HCV inh 9% and HCMV antiviral -11.
Screening Cc1cc(OCc2cn(CC(=O)c3ccc(O)cc3)nn2)cc(C)c1C returned LASV entry inh -18%[46.1 µM].
`CCOc1ccc(-c2cc(NC(=O)c3ccc(C)cc3)c(C(=O)OC)s2)cc1` gave MARV entry inh 11%[46.1 µM], HCMV antiviral 2 and LASV entry inh inconclusive.
`COc1ccccc1NS(=O)(=O)c1ccc2c(c1)CCN2C(=O)CCC(=O)O` gave MARV entry inh -17%[46.1 µM], Pf growth 48h -20%[0.00184 µM], Pf growth 96h inconclusive, HCV inh 11%, HCMV antiviral -11 and LASV entry inh inconclusive.
For CC(CCc1ccccc1)NC(=O)N1CCOCC1 (stereo not given) the results were MARV entry inh 9%, Pf growth 48h -6%, Pf growth 96h 10µM*, HCV inh 16%, HCMV antiviral -30 and LASV entry inh 5%.
Screening CCN(C(=O)C1CCC(CNS(=O)(=O)c2cccc3nsnc23)CC1)c1cccc(C)c1 (stereo not given) returned MARV entry inh inconclusive, HCMV antiviral -17 and LASV entry inh inconclusive.
For CN(C)CCN1CCN(C2CN(Cc3ccc(F)cc3)S(=O)(=O)C2)CC1 (stereo not given) the results were HCMV antiviral -19 and LASV entry inh -2%[46.1 µM].
`CC1=NNC(=O)/C1=C\c1cn(-c2ccccc2)nc1-c1cccs1` gave MARV entry inh -41%, Pf growth 48h inconclusive, Pf growth 96h 8.3µM*, HCV inh inconclusive, HCMV antiviral -100* and LASV entry inh inconclusive.
CSc1nc(Sc2ccccc2)c2ccccc2n1 was read as MARV entry inh inconclusive, Pf growth 48h -19%, Pf growth 96h -8%, HCV inh 4.5µM*, HCMV antiviral -20 and LASV entry inh -1%.
C#CCN(C[C@@H]1[C@@H](OC(=O)NCc2ccc(OC)c(OC)c2)[C@@H](OC(=O)NCc2ccc(OC)c(OC)c2)Cn2c(=O)ccc(=O)n21)S(=O)(=O)c1ccc(C)cc1 was read as HCMV antiviral -107*.
COc1cc(-c2nnc(SCCOc3ccccc3)o2)cc(OC)c1OC was read as MARV entry inh -2%[46.1 µM], HCMV antiviral 4 and LASV entry inh 8%[46.1 µM].
For COc1ccc(OC)c(Nc2nc(-c3sc(NC(=O)CC(C)C)nc3C)cs2)c1 the results were Pf growth 48h 6.6µM*, Pf growth 96h 10µM*, HCV inh 2.8µM* and HCMV antiviral inconclusive.
Screening Fc1ccc(-[n+]2nc(Nc3ccccc3)sc2-c2c3ccccc3cc3ccccc23)cc1 returned Pf growth 48h inconclusive, Pf growth 96h inconclusive, HCV inh -8%[8.37 µM] and HCMV antiviral -98*.
For C=CCc1ccccc1OCC(O)CN1CCN(c2ccc(C)cc2)CC1 (stereo not given) the results were MARV entry inh -26%, Pf growth 48h inconclusive, Pf growth 96h 9.3µM*, HCV inh inconclusive, HCMV antiviral -11 and LASV entry inh -17%.
For CCCC(C)C(=O)Nc1ncc(S(=O)(=O)c2ccc([N+](=O)[O-])cc2)s1 (stereo not given) the results were MARV entry inh -46%[46.1 µM], Pf growth 48h 1.7µM*, Pf growth 96h inconclusive, HCV inh inconclusive, HCMV antiviral -21 and LASV entry inh inconclusive.
`CCCc1cc(NC(=O)COC(=O)c2nccnc2N)n(-c2ccccc2)n1` gave Pf growth 48h 4%, Pf growth 96h 18%, HCV inh -1% and HCMV antiviral -104*.
For Cc1ccccc1CNC(=O)c1ccc(Cn2c(SCc3cccc(F)c3)nc3cccnc32)cc1 the results were HCMV antiviral -34 and LASV entry inh -10%[46.1 µM].
Screening O=C(NCCC(=O)N(CCc1ccccc1)Cc1ccccc1)c1ccc(Br)cc1 returned MARV entry inh -13%, Pf growth 48h inconclusive, Pf growth 96h 13µM*, HCV inh 5%, HCMV antiviral -10 and LASV entry inh -21%.
Screening CCCNC(=O)N1c2ccccc2Sc2ccccc21 returned MARV entry inh -29%, Pf growth 48h inconclusive, Pf growth 96h inconclusive, HCV inh -9%, HCMV antiviral 34 and LASV entry inh -2%.

Screening data from PubChem.
